Results on seven compounds are retold here after PMC5540273 (PLoS ONE, 2017).

Holding throughout (conditions): concentration: 1 μM,replicates: in singlicate; n = 1
Experiment [1] concerns MAP3K15.
In experiment [2] the test system is MAP3K1.
For experiment [3], the system named is MAP3K2.
In experiment [4] the test system is MAP3K3.
Experiment [5] deals with MAP3K4.
Experiment [6] concerns MAP4K2.
Experiment [7] concerns MAP4K3.
Experiment [8] deals with MAP4K4.
Experiment [9] deals with MAP4K5.
Experiment [10] concerns MAPKAPK2.
For experiment [11], the system named is MAPKAPK5.
The test system of experiment [12] is MARK1.
Experiment [13] relates to MARK2.
For experiment [14], the system named is MARK3.
The test system of experiment [15] is MARK4.
Experiment [16] has as its system MAST1.
In experiment [17] the test system is T1, MEK1.
T1 construct: gene MAP2K1

In experiment [18] the test system is T2, MEK2.
T2 construct: gene MAP2K2

Experiment [19] relates to T3, MEK3.
T3 construct: gene MAP2K3

Experiment [20] deals with T4, MEK4.
T4 construct: gene MAP2K4
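Further: KINOMEscan kinase panel screen.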

As for `O=C(NCCCN1CCOC1=O)c1cnc(NCc2cc(Cl)ccc2Cl)nc1NC1CCCC1`, the “%Inh” value came out at 0% in [1]; 1% in experiment [2]; 63% in experiment [3]; 48% in [4]; 14% in [5]; 0% in [6]. For the same compound, the “%Inh” value is recorded as 37% in experiment [7]; 15% in experiment [8]; 23% in experiment [9]; 0% in experiment [10]; 0% in [11]; 13% in experiment [12]. For the same compound, the “%Inh” value in experiment [13] was 0%; in experiment [14] it was 30%; in experiment [15], 5%; in [16] it was 19%; in [17], 0%; in experiment [18], 30%. Also, the “%Inh” value is listed as 10% in experiment [19] and 0% in experiment [20].

On to `CC(C)Nc1cc(-c2ccc3c(N)n[nH]c3c2)nc(N)n1` [GSK2221681], for which the “%Inh” value is 0% in experiment [1]; 0% in experiment [2]; 1% in experiment [3]; 0% in experiment [4]; 27% in [5]; 6% in experiment [6]. Further, the “%Inh” value was 0% in [7]; 7% in experiment [8]; 5% in experiment [9]; 32% in experiment [10]; 0% in experiment [11]; 0% in experiment [12]. In addition, the “%Inh” value in experiment [13], in [14], in experiment [15], in experiment [16], in experiment [17] and in experiment [18] was 0% throughout. In addition, the “%Inh” value worked out at 0% in experiment [19] and 17% in experiment [20].

Take `Cc1occc1-c1nc(N)c(OC[C@@H](N)Cc2c[nH]c3ccccc23)cc1-c1cc2c(C)n[nH]c2cn1` [GSK1660450]: the “%Inh” value in experiment [1] was 20%; in [2] it was 21%; in experiment [3] it was 97%; in experiment [4], 99.1%; in experiment [5] it was 0%; in experiment [6], 99.4%. The “%Inh” value amounted to 99.4% in [7]; 99.3% in experiment [8]; 99.6% in experiment [9]; 0% in [10]; 0% in [11]; 70% in [12]. In addition, the “%Inh” value was found to be 71% in [13]; 71% in experiment [14]; 57% in experiment [15]; 19% in experiment [16]; 0% in [17]; 0% in [18]. Also, the “%Inh” value amounted to 39% in experiment [19] and 0% in experiment [20].

For the compound `C=CC(=O)Nc1cc2c(Nc3ccc(F)c(Cl)c3)ncnc2cc1OCCCN1CCOCC1` [GW781483], the “%Inh” value in [1] is on record as 0%; in experiment [2], 0%; in experiment [3], 0%; in experiment [4], 0%; in experiment [5], 5%; in [6], 1%. Besides, the “%Inh” value in experiment [7] came to 0%; in experiment [8], 3%; in experiment [9], 10%; in experiment [10], 23%; in experiment [11] it was 14%; in experiment [12] it was 0%. Further, the “%Inh” value was determined as 9% in experiment [13]; 10% in experiment [14]; 0% in experiment [15]; 36% in [16]; 38% in [17]; 63% in [18]. In addition, the “%Inh” value in experiment [19] stood at 7%; in experiment [20] it was 0%.

In the case of `C[C@@H]1CCN(C(=O)CC#N)C[C@@H]1N(C)c1ncnc2[nH]ccc12`, the “%Inh” value in [1] stood at 0%; in experiment [2] it was 0%; in experiment [3] it was 0%; in experiment [4], 0%; in experiment [5] it was 11%; in experiment [6], 0%. Further, the “%Inh” value in experiment [7] turned out to be 4%; in experiment [8], 0%; in experiment [9], 0%; in experiment [10] it was 0%; in experiment [11] it was 0%; in experiment [12], 0%. For the same compound, the “%Inh” value in experiment [15], in experiment [16], in experiment [17], in experiment [18], in experiment [19] and in experiment [20] was 0% in each case.

With `CCn1c(-c2nonc2N)nc2c(C#CC(C)(C)O)nc(OCCN)cc21.Cl.Cl` [GSK902056], the “%Inh” value in experiment [1] is given as 2%; in [2], 11%; in experiment [3], 61%; in experiment [4], 31%; in [5], 0%; in experiment [6], 0%. For the same compound, the “%Inh” value in [7] was 0%; in experiment [8] it was 0%; in experiment [9], 13%; in experiment [10], 24%; in experiment [11], 0%; in experiment [12], 0%. Further, the “%Inh” value was 0% in experiment [13]; 0% in experiment [14]; 0% in experiment [15]; 28% in experiment [16]; 0% in experiment [17]; 0% in experiment [18]. In addition, the results for the “%Inh” value in [19] and in [20] were 37% and 26%, respectively.

As for `Cc1cc(C(=O)Nc2ccc(Oc3ccc4nc(NC(=O)C5CC5)cn4n3)cc2)nn1-c1ccccc1`, the “%Inh” value is recorded as 0% in experiment [1]; 0% in experiment [2]; 0% in experiment [3]; 30% in experiment [4]; 16% in experiment [5]; 0% in experiment [6]. The “%Inh” value in [7] came to 2%; in experiment [8], 0%; in experiment [9] it was 0%; in [10], 8%; in [11] it was 0%; in experiment [12] it was 9%. In addition, the “%Inh” value in experiment [13] is 3%; in experiment [14], 7%; in [15], 44%; in experiment [16] it was 16%; in experiment [17] it was 0%; in [18], 17%. For the same compound, the “%Inh” value in [19] and in experiment [20] was 0% in each case.
